The source of these data is publication PMC4336329 (PLoS ONE, 2015).

SMILES strings stand for the structures. Among all 310,000 compounds or so, about 14,000 (4.5%) showed an effect of 50% or more. The effect is printed as a negative number. The sample as a whole holds a higher share of strong results than the screen did.
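Further: peak tail current of the secondary pulse compared with the same well before compound.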

Chain of human ether-à-go-go-related gene (hERG) potassium channel (Q12809 whole entry, looked up): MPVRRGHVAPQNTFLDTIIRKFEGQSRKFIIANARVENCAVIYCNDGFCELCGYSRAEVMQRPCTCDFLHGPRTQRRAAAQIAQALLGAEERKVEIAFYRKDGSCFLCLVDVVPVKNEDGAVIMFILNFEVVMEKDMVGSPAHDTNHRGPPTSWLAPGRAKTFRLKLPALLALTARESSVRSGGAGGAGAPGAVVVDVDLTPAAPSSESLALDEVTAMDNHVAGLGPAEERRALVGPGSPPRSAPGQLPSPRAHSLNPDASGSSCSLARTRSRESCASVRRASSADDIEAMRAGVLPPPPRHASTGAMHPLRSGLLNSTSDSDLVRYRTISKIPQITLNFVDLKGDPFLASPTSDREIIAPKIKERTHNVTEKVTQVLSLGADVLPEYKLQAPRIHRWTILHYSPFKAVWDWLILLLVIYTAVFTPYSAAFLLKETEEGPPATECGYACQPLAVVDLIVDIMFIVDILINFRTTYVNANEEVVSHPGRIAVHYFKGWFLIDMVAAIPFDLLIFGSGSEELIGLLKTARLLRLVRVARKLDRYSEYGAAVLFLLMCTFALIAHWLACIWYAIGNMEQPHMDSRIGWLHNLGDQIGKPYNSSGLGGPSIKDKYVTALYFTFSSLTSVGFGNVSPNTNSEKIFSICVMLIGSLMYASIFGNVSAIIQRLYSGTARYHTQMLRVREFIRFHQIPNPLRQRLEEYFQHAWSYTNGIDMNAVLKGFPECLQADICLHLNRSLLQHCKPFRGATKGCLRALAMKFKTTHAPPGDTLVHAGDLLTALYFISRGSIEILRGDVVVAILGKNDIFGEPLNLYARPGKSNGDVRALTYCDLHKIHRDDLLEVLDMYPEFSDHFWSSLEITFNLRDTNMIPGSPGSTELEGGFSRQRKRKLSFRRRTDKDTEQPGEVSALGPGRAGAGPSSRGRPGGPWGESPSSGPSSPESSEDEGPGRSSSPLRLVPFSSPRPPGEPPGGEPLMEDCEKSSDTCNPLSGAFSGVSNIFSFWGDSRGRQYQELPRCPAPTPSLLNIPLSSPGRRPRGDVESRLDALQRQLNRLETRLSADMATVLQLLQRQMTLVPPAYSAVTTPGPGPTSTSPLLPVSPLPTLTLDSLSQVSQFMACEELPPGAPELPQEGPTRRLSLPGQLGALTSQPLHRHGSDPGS

This test concerns the target human ether-à-go-go-related gene (hERG) potassium channel (human, UniProt Q12809). The test can be described thus: primary screen, population patch clamp on CHO cells stably expressing hERG; higher = less effect of the substance.
With `O=S(=O)(/N=C(/Nc1ccc(F)cc1F)c1ccccc1)c1ccc(Br)cc1`, the “hERG current change (%, negative = inhibition) at 10uM” value stood at 12.3%.

Regarding `O=C1CC(NS(=O)(=O)c2ccc([N+](=O)[O-])cc2)CN1c1ccc2c(c1)OCCO2` (centres unmarked), the “hERG current change (%, negative = inhibition) at 10uM” value is reported as -1.64%.

Take `CCCc1c(C(=O)Nc2ccc(F)cc2)cnn1-c1ccccc1`: the “hERG current change (%, negative = inhibition) at 10uM” value is 12.5%.

`Cc1cc(C(C)(C)C)oc1C(=O)O`: the “hERG current change (%, negative = inhibition) at 10uM” value was 27.6%.

With `Cc1nnc(C)n1N`, the “hERG current change (%, negative = inhibition) at 10uM” value is on record as 12.1%.

As to `COc1ccc(CN(C)C(C)C(=O)Nc2ccc(S(=O)(=O)N3CCCCC3)cc2)cc1F` (centres unmarked), the “hERG current change (%, negative = inhibition) at 10uM” value was -19.7%.

With `N#CCSc1nnc(C2CCCCC2)n1-c1ccccc1`, the “hERG current change (%, negative = inhibition) at 10uM” value came to 4.45%.

`CCc1nc(NCCCn2ccnc2)c2oc3ccccc3c2n1.Cl`: the “hERG current change (%, negative = inhibition) at 10uM” value is on record as -56.1%.

`CCCc1ccc(OCCNC(=O)CC)cc1`: the “hERG current change (%, negative = inhibition) at 10uM” value is recorded as -10.9%.

For the molecule `O=C(OCCCOC(=O)c1ccc(O)cc1)c1ccc(O)cc1`, the “hERG current change (%, negative = inhibition) at 10uM” value is -17.3%.

`C/[N+]([O-])=C\c1coc2ccccc2c1=O`: the “hERG current change (%, negative = inhibition) at 10uM” value is recorded as -1.4%.

`N#Cc1c(NC(=O)c2cc([N+](=O)[O-])ccc2N2CCOCC2)sc2c1CCCC2`: the “hERG current change (%, negative = inhibition) at 10uM” value is 4.02%.

As to `Cc1ccccc1-c1nc(S(=O)(=O)c2ccc(Cl)cc2)c(NCCN2CCOCC2)o1`, the “hERG current change (%, negative = inhibition) at 10uM” value is reported as -20.2%.

For the molecule `CSc1cccc(NC(=O)C2C3C=CC4(O3)C2C(=O)N(CCN2CCOCC2)C4C(=O)NC2CCCCC2)c1` (centres unmarked), the “hERG current change (%, negative = inhibition) at 10uM” value came to 9.21%.

With `O=C(Nc1ccccc1N1CCCC1)C1CCN(C(=O)c2ccc(Cl)cc2)CC1`, the “hERG current change (%, negative = inhibition) at 10uM” value was -59.8%.

Turning to `O=C(CN1CCN(C(=O)c2cncn2-c2ccccc2)CC1)Nc1ccccc1Cl`, the “hERG current change (%, negative = inhibition) at 10uM” value was -77.3%.

For `O=C(CN1C(=O)C2C3C=CC(C4CC34)C2C1=O)Nc1cccc2ncccc12` (centres unmarked), the “hERG current change (%, negative = inhibition) at 10uM” value was 0.881%.

`COc1ccc(NC(=O)N2CCC(c3ccccc3)C2)c(OC)c1` (centres unmarked): the “hERG current change (%, negative = inhibition) at 10uM” value is given as -1.5%.

In the case of `O=C(OCC(=O)N1CCc2ccccc2C1)c1ccc(Cl)c([N+](=O)[O-])c1`, the “hERG current change (%, negative = inhibition) at 10uM” value was -20.7%.

Turning to `CCc1nnc(NC(=O)c2sc3nc4cc(C)ccc4cc3c2N)s1`, the “hERG current change (%, negative = inhibition) at 10uM” value was 13%.

As to `O=C(C[n+]1cc(-c2ccc(F)cc2)n2c1CCC2)OCc1ccccc1.[Br-]`, the “hERG current change (%, negative = inhibition) at 10uM” value is reported as -11.9%.

Consider `Cc1cc(C)cc(OCC(O)CN2CCN(C(=O)c3ccco3)CC2)c1` (centres unmarked), for which the “hERG current change (%, negative = inhibition) at 10uM” value was found to be -43.7%.

For the molecule `O=C(NC1CCCC1)C(c1ccncc1)N(CCCN1CCOCC1)C(=O)c1ccc(-c2ccccc2)[nH]1` (centres unmarked), the “hERG current change (%, negative = inhibition) at 10uM” value is listed as -61.1%.

Turning to `COc1ccc(/C=N\NC(=O)c2cc(O)c(O)c(O)c2)cc1CN1CCN(c2ccc(F)cc2)CC1`, the “hERG current change (%, negative = inhibition) at 10uM” value turned out to be 14.6%.

Consider `Cc1ccccc1NC(=O)CSc1nnc(Cc2cccn2C)n1-c1ccc(F)cc1`, for which the “hERG current change (%, negative = inhibition) at 10uM” value is -0.084%.

For the molecule `O=C1c2ccccc2C(=O)N1CCCc1c[nH]c2ccc(Cl)cc12`, the “hERG current change (%, negative = inhibition) at 10uM” value is -19.3%.

Regarding `CCn1c(SCC(=O)Nc2c(C#N)cnn2-c2ccccc2)nnc1-c1cccs1`, the “hERG current change (%, negative = inhibition) at 10uM” value is recorded as -13.6%.

Consider `CCc1c(C)nc2ncnn2c1N1CCC(C(=O)NCc2cccc(OC)c2)CC1`, for which the “hERG current change (%, negative = inhibition) at 10uM” value is -38.6%.

Consider `O=c1oc2ccccc2c2c1ncn2C1CCCCC1`, for which the “hERG current change (%, negative = inhibition) at 10uM” value was -51.7%.

As to `COc1ccc(N2CCc3c(C)nc4c(OC)cc(OC)cc4c32)c(OC)c1`, the “hERG current change (%, negative = inhibition) at 10uM” value is -75.3%.

`C=C(C)c1cccc(C(C)(C)NC(=O)N2CCN(CC(N)=O)CC2)c1`: the “hERG current change (%, negative = inhibition) at 10uM” value turned out to be 11.3%.

As for `CCNc1ccc([N+](=O)[O-])cc1`, the “hERG current change (%, negative = inhibition) at 10uM” value is reported as 4.89%.

Turning to `CCn1cc(C(=O)NCCC(C)C)c(=O)c2cc(S(=O)(=O)N3CCCCC3)ccc21`, the “hERG current change (%, negative = inhibition) at 10uM” value is -7.53%.

On to `CCCCn1cnc2sc3c(c2c1=N)CCCC3`, for which the “hERG current change (%, negative = inhibition) at 10uM” value was -52.1%.

Turning to `CCOc1cc(CNc2ccc3[nH]c(=O)[nH]c3c2)ccc1OCC(=O)NC(C)(C)C`, the “hERG current change (%, negative = inhibition) at 10uM” value was 12.4%.

For the molecule `CCOC(=O)N1CCN(C(=O)CNC(=O)c2ccc(Br)o2)CC1`, the “hERG current change (%, negative = inhibition) at 10uM” value worked out at 11.7%.

Regarding `Cc1cc(C)nc(/N=C(\N)Nc2ccc(-c3ccccc3)cc2)n1`, the “hERG current change (%, negative = inhibition) at 10uM” value is on record as -81.6%.

On to `CC(=O)N1CCCC(C(=O)c2ccc(Oc3ccccc3)cc2)C1` (centres unmarked), for which the “hERG current change (%, negative = inhibition) at 10uM” value is -5.43%.

`O=C(c1ccc(Cl)cc1)N1CCN(C(=O)c2ccco2)CC1`: the “hERG current change (%, negative = inhibition) at 10uM” value is reported as -21%.

For `CCCn1cc(CN2CCCC(C(=O)c3cccc(OC)c3)C2)c(C)n1` (centres unmarked), the “hERG current change (%, negative = inhibition) at 10uM” value is recorded as -51%.

Turning to `Nc1nnc(SCC(=O)Nc2ccc(F)c(Cl)c2)n1-c1ccccc1`, the “hERG current change (%, negative = inhibition) at 10uM” value was -70.7%.

For `Cl.c1cc(Nc2ncnc3sc4c(c23)CCC4)ccn1`, the “hERG current change (%, negative = inhibition) at 10uM” value is given as 19.3%.

`COc1cccc(NC(=O)CCCN2C(=O)C3CC=CCC3C2=O)c1` (centres unmarked): the “hERG current change (%, negative = inhibition) at 10uM” value is -2.79%.

With `NC(=O)c1ccsc1NC(=O)CS(=O)(=O)c1ccccc1`, the “hERG current change (%, negative = inhibition) at 10uM” value is on record as -8.27%.
